PubChem BioAssay AID2291 (The Scripps Research Institute Molecular Screening Center, 2010)
Screen size: about 16,000 compounds; about 75 (0.5%) were called active. This excerpt belongs to a sample that is enriched for actives. Unmarked numbers belong to inactive results. Cut-off read from the data, not from the text of the source: active = inhibition above about 30%; inactive = the rest.

target: Protein phosphatase methylesterase 1 (Homo sapiens) (UniProt Q9Y570); experiment: Maybridge compound blocking human PME-1 (AID 2291); details: recombinant PME-1, FP-Rh probe fluorescence polarization; at 9 µM; hits give high values
Sequence (Q9Y570 whole entry, looked up): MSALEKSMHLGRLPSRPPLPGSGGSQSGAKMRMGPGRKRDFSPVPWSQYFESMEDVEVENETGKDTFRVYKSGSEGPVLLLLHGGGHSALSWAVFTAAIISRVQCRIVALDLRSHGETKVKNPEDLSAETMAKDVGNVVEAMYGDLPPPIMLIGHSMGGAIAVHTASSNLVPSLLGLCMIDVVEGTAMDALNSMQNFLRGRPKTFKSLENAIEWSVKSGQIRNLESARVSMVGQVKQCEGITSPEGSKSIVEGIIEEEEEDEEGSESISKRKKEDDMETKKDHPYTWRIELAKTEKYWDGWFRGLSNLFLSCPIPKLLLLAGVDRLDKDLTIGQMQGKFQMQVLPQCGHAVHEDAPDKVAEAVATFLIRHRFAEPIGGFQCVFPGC

| Compound | inhibition |
| --- | --- |
| COc1c(Br)cc(C#N)cc1Br | 7.88% |
| Cc1cc2nsnc2cc1Cl | 0.257% |
| N#CCSc1ccc2ccccc2c1 | 3.36% |
| CC(C)(C)C(=O)OCC(N)=S | -1.98% |
| Cc1c(NC(=O)c2cccnc2)c(=O)n(-c2ccccc2)n1C | 2.93% |
| Cc1ccc2oc(=O)n(CC/C(N)=N/OC(=O)c3ccc(C(F)(F)F)nc3C)c2c1 | 4.33% |
| CCOC(=O)c1cc(C)nc(Sc2ccccc2NC(=O)Nc2ccc(Cl)cc2)c1C#N | 25.2% |
| N#Cc1cccnc1NNC(=O)c1ccccc1C(=O)O | -1.06% |
| O=C(CNC(=O)c1ccccc1F)c1ccc(Br)cc1 | -7.48% |
| NNC(=O)c1csc(-c2ccc(C(F)(F)F)cn2)n1 | 4.74% |
| COc1cccc(/C=N/NC(=S)Nc2cc(C(F)(F)F)cc(C(F)(F)F)c2)c1O | 5.97% |
| Cn1c(S(=O)(=O)O)nc2ccccc21 | 3.94% |
| Nc1ccccc1SCc1cc([N+](=O)[O-])cc2c1OCOC2 | 5.44% |
| CCCCC#Cc1cncc(C(=O)NNC(=O)Nc2ccc(Cl)cc2)c1 | 2.26% |
| CC(C)(C)c1cc(C(=O)N/N=C/c2ccc([N+](=O)[O-])s2)n[nH]1 | 4.23% |
| Cc1nc(C)c(-c2ccnc(-c3ccc(Cl)cc3)n2)s1 | 4.12% |
| C/C(=N\NC(N)=S)c1cc2cc(Cl)ccc2o1 | -1.43% |
| Cn1c(=O)c(/C(N)=N/OC(=O)c2ccccc2Cl)cn(-c2ccccc2)c1=O | -0.69% |
| CCOC(=O)C1=C(C)NC(=O)NC1c1ccc(-c2cccc([N+](=O)[O-])c2)o1 (configuration not stated) | -24.2% |
| OC1(C#Cc2ccccc2)CCN(Cc2ccccc2)CC1 | 4.15% |
| O=C(/C(=N\N=C\c1ccc2c(c1)OCO2)c1ccccc1)c1ccccc1 | 4.75% |
| COc1ccc(-c2csc(-c3cc(C)on3)n2)cc1 | 9.36% |
| CCOC(=O)NN(C(=O)OCC)c1c(C)c(C)c(C)c(C)c1C | -1.33% |
| NC(=O)C1CCN(CC(O)CSc2ccc(F)cc2)CC1 (configuration not stated) | 0.714% |
| CSc1c(C#N)c(N)nc(SCC(=O)c2ccc(OC(F)F)cc2)c1C#N | -10.3% |
| CC1=C(C(=O)O)N2C(=O)[C@H](NC(=O)[C@@H](N)c3ccccc3)C2SC1 (some centres not stated) | 0.953% |

| Compound | inhibition |
| --- | --- |
| O=[N+]([O-])c1ccc(N2CCC2)cc1 | 0.196% |
| CC1CN=C(N(Cc2cccnc2)C(=O)Nc2ccc(Cl)c(Cl)c2)S1 (configuration not stated) | -62.8% |
| O/N=C/c1ccc(F)c(Cl)c1 | 2.78% |
| CS(=O)(=NC(=O)c1cc2ccccc2o1)c1ccc(Cl)cc1 (configuration not stated) | 4.96% |
| S=C(SCc1ncon1)N1CCSCC1 | -2.3% |
| Cc1nc2ccccn2c1C(=O)N/N=C/c1cn(-c2ccccc2)nc1-c1cccs1 | 1.07% |
| O=c1[nH]c2ccccc2c(=O)n1CCSc1ccc(Cl)cc1 | -0.818% |
| O/N=C(\c1ccccc1)c1ccccn1 | 1.61% |
| COc1ccc(NC(=O)C2CC(C)=C(C)CC2C(=O)O)c(N2CCOCC2)n1 (configuration not stated) | 1.52% |
| O=C(O)CSC(SCC(=O)O)c1ccc2c(c1)OCO2 | -0.753% |
| COc1ccccc1C1CCN(c2ccc([N+](=O)[O-])cn2)CC1 | 3.68% |
| Cn1c(=O)c(C#N)cn(-c2ccccc2)c1=O | 2.81% |
| CC(=O)Nc1cccc(-n2nnc(SCC(=O)c3cc(-c4ccccc4)no3)n2)c1 | -46.5% |
| N#CC(Cc1ccccc1)Sc1ccccc1 (configuration not stated) | 3.19% |
| Cn1cnc([N+](=O)[O-])c1N1CCN(C(c2ccccc2)c2ccccc2)CC1 | 0.986% |
| OCCNC(=S)Nc1ccccc1-c1ccccc1 | 0.487% |
| CN(Cc1nnc(-c2ccc3ccccc3c2)o1)c1nnc(C(F)(F)F)s1 | 3.28% |
| O=C(NNC(=O)C1c2ccccc2Oc2ccccc21)c1cccc(F)c1 | 0.119% |
| CCOC(=O)c1c(C)nn(-c2ncccc2NC(=O)Nc2cccc(Cl)c2Cl)c1C | 37.4% (active) |
| CCOC(=O)/C(C#N)=C/N=C(N/N=C/c1cccs1)SC | -1.55% |
| Cc1ccc(OC(=O)c2nn(-c3ccccc3)nc2C)c([N+](=O)[O-])n1 | -1.37% |
| Fc1cccc(Cl)c1CN1CCN(c2ncnc3scc(-c4cccs4)c23)CC1 | -3.44% |
| NNC(=O)c1ccc(Cl)cc1Cl | 15.5% |
| O=S(=O)(Nc1ccc2[nH]ccc2c1)c1cccs1 | 3.17% |
| O=S(=O)(CCN1CCC(C(F)(F)F)CC1)c1ccccc1 | 5.79% |
| CC(C)CC(NC(=O)OC(C)(C)C)C(=O)OCc1ccc(CC(=O)O)cc1 (configuration not stated) | -2.54% |

| Compound | inhibition |
| --- | --- |
| NC(=NC(=O)CCn1c(=O)oc2ccccc21)c1cc(Cl)cc(Cl)c1 | -1.92% |
| COC(=O)c1sc(SC)c(-c2ccn[nH]2)c1C | 2.07% |
| CCCCCCCCCCCCCC#CC(O)C(N)CO (configuration not stated) | -4.1% |
| CCOC(=O)/C(=N/Nc1ccccc1)C(C)=N | 1.95% |
| O=C1CCN(Cc2ccccc2)C(=O)N1c1ccc2c(c1)CCO2 | 5.14% |
| N#Cc1c(C(F)(F)F)cc(-c2cccs2)nc1N1CCCCC1 | -3.16% |
| Cc1nnc(Sc2ccc([N+](=O)[O-])c(Sc3nnc(C)s3)n2)s1 | 5.33% |
| Cn1c(CN2C(=O)CSc3ccc(C(F)(F)F)cc32)nnc1SCC(=O)c1ccccc1 | 5.25% |
| Cc1ccc2oc(-c3cccs3)nc2c1 | 2.37% |
| O=C(O)c1nccnc1C(=O)O | 5.09% |
| Cc1cc2nc(C)c(C)nc2cc1C | -1.82% |
| CC(=O)Nc1cccc([N+](=O)[O-])c1 | 2.8% |
| O=C(Cc1cccc2ccccc12)NNC(=O)Nc1ccc(Cl)cc1 | -12.8% |
| O=S(=O)(c1ccccc1)c1cc(C(F)(F)F)cc(C(F)(F)F)c1 | -0.142% |
| CC(=O)N1CCc2cc(NC(=S)Nc3ccccc3Cl)ccc21 | -0.615% |
| CCOC(=O)c1ccc2nc(C(F)(F)F)cc(N3CCN(Cc4ccccc4)CC3)c2c1 | -1.13% |
| Cc1cc2c(cn1)C(=O)c1ccccc1-2 | 4.96% |
| Cc1cccc(Cl)c1NC(=S)NCCNC(=O)OC(C)(C)C | -2.72% |
| O=c1[nH]/c(=C/c2ccc(OC(F)(F)F)cc2)c(=O)[nH]/c1=C/c1ccc(OC(F)(F)F)cc1 | -0.938% |
| Clc1ccc(-c2csc(-c3cnccn3)n2)s1 | -1.61% |
| CCCCCCCCc1ccc(C(=O)O)cc1 | 1.13% |
| O=C(Nc1ccccc1)O/N=C1/CCCc2occc21 | -1.78% |
| CN(NS(=O)(=O)CS(C)(=O)=O)c1ncccc1[N+](=O)[O-] | 5.17% |
| O=S(=O)(c1ccc2c(c1)OCCO2)N1CCN(c2ccc(C(F)(F)F)cn2)CC1 | 27.1% |
| COC(=O)c1ccccc1NC(=O)c1ccc(Oc2cc(Cl)cc(Cl)c2)o1 | -2.65% |
| COc1cccc(C(=O)c2sc3nsc(SCc4ccc(F)cc4)c3c2N)c1 | -5.96% |

| Compound | inhibition |
| --- | --- |
| CC1(C)C=Cc2cc(-c3noc(-c4ccccc4)n3)ccc2O1 | -23.5% |
| CCCN(CCC)S(=O)(=O)c1ccc(C(=O)O/N=C(\C)c2ccccc2O)cc1 | 0.391% |
| CN(C)/C=C1/C(=O)NN=C1CSc1ccc(Cl)cc1 | 4.88% |
| CCOC(=O)c1cnc2c(S(=O)(=O)C(C)C)csc2c1Sc1cccc(Cl)c1 | 3.84% |
| CCCCc1ccc(-n2c(-c3ccc(F)cc3)coc2=O)cc1 | 2.07% |
| N#C/C(=C\c1ccsc1Sc1ccc(Cl)cc1)S(=O)(=O)c1ccc(Cl)cc1 | -9.13% |
| O=C(O)c1cnc(NCc2ccccc2)s1 | -5.43% |
| C/C(=N\NC(N)=S)c1csc(-c2ccccc2)n1 | 4.41% |
| CCCc1c(C(=O)Nc2ccc(F)cc2)cnn1-c1ccccc1 | 3.87% |
| FC(F)(F)c1ccc(Cl)c(NC(=S)NN=C2CCCCCC2)c1 | 0.88% |
| O=C(NCc1cccnc1)c1cnc2ccccc2n1 | 3.18% |
| CSc1nc(N)n(-c2ccccc2)n1 | 2.24% |
| OC(CN1CCN(c2ccc(C(F)(F)F)cn2)CC1)c1ccc2c(c1)OCCO2 (configuration not stated) | -3.57% |
| OC(COc1ccc(Cl)c(Cl)c1)CN1CCC(Nc2nccc(C(F)(F)F)n2)CC1 (configuration not stated) | -0.258% |
| O=C(NNc1ccccc1C(F)(F)F)NS(=O)(=O)c1ccc(Cl)cc1 | 5.25% |
| CCOC(=O)CNC(=O)CCc1cc(OC)c(OC)c(OC)c1 | 6.62% |
| CC(C)S(=O)(=O)/C(C#N)=C/c1ccccc1OC(F)(F)F | 2.58% |
| O=C1CC(c2ccccc2)C(=O)N1Cc1cccs1 (configuration not stated) | -0.212% |
| N#C/C(=C\N1CCc2ccccc21)S(=O)(=O)c1ccc(C(F)(F)F)cn1 | 2.09% |
| Cc1cc(NCc2cccnc2)no1 | 1.95% |
| O=C(Nc1ccccc1)N1CCN(c2ncnc3sccc23)CC1 | 1.02% |
| CCOC(=O)/C(C#N)=C/N/S(C)=N/N=C/c1ccc(N(C)C)cc1 (configuration not stated) | 4.21% |
| COc1ccc(CCNCC(O)Cn2ccc3ccccc32)cc1OC (configuration not stated) | -0.35% |
| CCOC(=O)Cc1csc(NC(NC(=O)OCC)(C(F)(F)F)C(F)(F)F)n1 | 4.35% |
